Among the data in ChEMBL document CHEMBL1157539, “Thousands of chemical starting points for antimalarial lead identification” (Nature, 2010) are IFI values, retold here.

Structures are written as SMILES. Where “and” joins values, the source holds several entries; their conditions need not be identical. Equal values may be shown once. Over roughly 13,000 compounds, “IFI” has its median near 4; the highest 2% begin near 17. Many of the other results were omitted from the sample, so the highest values are more common in it than they were.

The assay is described as follows: GSK_TCMDC: Inhibition Frequency Index (IFI). The number of non-kinase HTS assays where a compound showed > 50 % inhibition, expressed as a percentage of the number of such assays in which the compound was tested. The format is functional.
For `Cc1cc(NCCC(=O)Nc2ccccc2)nc(NCCOc2ccccc2)n1`, the IFI worked out at 4.88%. The figure for `Cc1cc(=O)c(-c2ccc(Oc3cccc(C(F)(F)F)c3)cc2)c(C)[nH]1` is 2.56% and 2.24%; for `O=C(/C=C/c1ccc(C(F)(F)F)cc1)NCCCCCN1CCCN(C(=O)Nc2ccc(Cl)c(C(F)(F)F)c2)CC1` it is 18.8%; for `O=c1[nH]ccc2nc(N[C@@H]3CCNC3)nc(Nc3ccc4c(c3)S(=O)(=O)CC4)c12` it is 0%.

`CN(C)CC(=O)Nc1ccc(Nc2nccc(NCC(O)c3ccccc3)n2)cc1` (stereo unspecified) came in with an IFI of 2.94%. The figure for `COc1c(C2CCN(CCCCNC(=O)c3ccc(-c4ccc(Cl)cc4)cc3)CC2)ccc2c1C(C)(C)CCC2(C)C` is 6.82%. Take `c1ccc(CNCc2cccc(-c3ccc(-c4nc5ccccc5[nH]4)s3)c2)cc1`: the IFI was 3.92%. The figure for `Cc1cccc(Nc2nccc(NCC(O)c3cccc(C(F)(F)F)c3)n2)c1` (stereo unspecified) is 14.3%.

The compound `O=C(/C=C/c1ccc(Cl)cc1)NCCCCCN1CCCN(C(=O)Nc2ccc(Cl)c(C(F)(F)F)c2)CC1` gave an IFI of 14.3%. The figure for `NC[C@H](CC1CCCCC1)NC(=O)c1ccc(-c2ccnc3[nH]ccc23)s1` is 22.2%; for `COc1ccc2ccccc2c1CCCCN1CCN(CC(c2ccc(F)cc2)N2CCN(C3CCCC3)CC2)CC1` (stereo unspecified) it is 12.8%. The figure for `Fc1ccc2[nH]c(-c3cccc(-c4cccc(CN5CCN(c6ccncc6)CC5)c4)c3)nc2c1` is 13.6%.

`CCN(CCCN1CCCCC1)c1cc(C)nc(Nc2ccc(C)cc2)n1` returned an IFI of 2.56%. The figure for `CC(C)(C)c1ccc(C(=O)Nc2cccc(Nc3c(C(=O)NCc4cccc(C(F)(F)F)c4)cnc4c(O)cccc34)c2)cc1` is 3.68%; for `CCCCN(CCCC)/C(=N/c1cccc(Cl)c1Cl)Nc1ccc(C#N)cc1O` it is 7.14%. In the case of `O=C(Cc1cccc(O)c1)Nc1ccc(-c2cccc(-c3nc4cc(C(F)(F)F)ccc4[nH]3)c2)cc1`, the IFI stood at 8.93%. The figure for `CC(CN(C)C)C(=O)Nc1cccc(-c2cccc(-c3nc4ccccc4[nH]3)c2)c1` (stereo unspecified) is 5.41%; for `O=C(Nc1cccc(-c2cccc(-c3ccc(F)cc3)n2)c1)c1ccc([N+](=O)[O-])o1` it is 19.1%; for `COc1cccc(-c2cccc(-c3ccc(NC(=O)c4ccc([N+](=O)[O-])o4)cc3)n2)c1` it is 9.52%. The compound `COc1ccccc1-c1cccc(-c2cccc(NC(=O)c3ccc([N+](=O)[O-])o3)c2)n1` had an IFI of 11.9%. Next, `Cc1cccc2nc(-c3ccc(-c4ccc(CN5CCCC(N)C5)cc4)cc3)[nH]c12` (stereo unspecified): 4.23%; `CCc1c(C(=O)NC2CCC(N3CCC(c4ccccc4C)CC3)CC2)[nH]c2ccc(Br)cc12` (stereo unspecified): 15.8%. As for `COc1ccccc1C1CCN(C2CCC(NC(=O)/C=C/c3ccc4c(c3)OC(F)(F)O4)CC2)CC1` (stereo unspecified), the IFI turned out to be 9.84%.

The compound `Cc1ccccc1C1CCN(C2CCC(NC(=O)/C=C/c3ccc4c(c3)OC(F)(F)O4)CC2)CC1` (stereo unspecified) came in with an IFI of 17.2%. The figure for `CCc1c(C(=O)NC2CCC(N3CCC(c4ccccc4OC)CC3)CC2)[nH]c2ccc(OC)cc12` (stereo unspecified) is 6.45%; for `COc1ccccc1C1CCN(C2CCC(NC(=O)c3cc(-c4ccc(Cl)cc4)cs3)CC2)CC1` (stereo unspecified) it is 16.4%. Next, `COc1ccccc1C1CCN(C2CCC(NC(=O)c3cc4cc(C(C)C)ccc4[nH]3)CC2)CC1` (stereo unspecified): 18%; `Cc1ccccc1C1CCN(C2CCC(NC(=O)c3cc(-c4ccc(Cl)cc4)cs3)CC2)CC1` (stereo unspecified): 22.4%. `COc1ccc(-c2csc(C(=O)NC3CCC(N4CCC(c5ccccc5C)CC4)CC3)c2)cc1` (stereo unspecified) returned an IFI of 14%. Next, `COc1ccccc1C1CCN(C2CCC(NC(=O)c3cc4ccccc4[nH]3)CC2)CC1` (stereo unspecified): 16.4%; `Cc1ccccc1C1CCN(C2CCC(NC(=O)c3cc4cc(C(C)C)ccc4[nH]3)CC2)CC1` (stereo unspecified): 19.6%; `Cc1ccc(/C=C/C(=O)NC2CCC(N3CCC(c4ccccc4C)CC3)CC2)cc1C` (stereo unspecified): 15%. Consider `Cc1ccc(/C=C/C(=O)NC2CCC(N3CCC(c4ccccc4C)CC3)CC2)cc1F` (stereo unspecified), for which the IFI came to 13.3%. The figure for `CN1CCC(NCc2ccc(-c3cccc(-c4nc5ccccc5[nH]4)c3)cc2)CC1` is 4.76%; for `Cc1[nH]c(C)c(-c2ccc(OCc3ccc(F)cc3)nc2)c(=O)c1Br` it is 3.57%; for `Cc1c(Cl)cccc1N=C(S)NN=Cc1ccccn1` it is 6.3%. In the case of `Cc1c(-c2cccc(C(C)(C)NCCCN3CCCCC3)c2)cnc(N)c1C`, the IFI amounted to 0.74%. Next, `Cc1ccc(O)cc1C[C@@H]1C(=O)CC[C@@]2(C)[C@H]1CC[C@]2(C)O`: 0%; `O=C(Nc1ccccc1)N(Cc1ccc(-c2cccc(CNC3CCCC3)c2)cc1)C1CCN(Cc2ccccc2)CC1`: 7.04%. As for `Cc1cccc2nc(-c3ccc(-c4cccc(CNCCCNS(C)(=O)=O)c4)s3)[nH]c12`, the IFI turned out to be 3.96%. The figure for `CNC(=O)c1cnc(Nc2ccc(OCC(O)CN(C)C)cc2)nc1Nc1cccc(OC)c1` (stereo unspecified) is 2.22%; for `CCOc1ccc2[nH]c(C)cc(=NN=Cc3ccccc3)c2c1` it is 1.53%; for `CCN(CC)CCCC(C)Nc1c(-c2ccc(OC)cc2)cnc2ccccc12` (stereo unspecified) it is 0%.

In turn, `CN(C)c1nc(NCc2ccccc2)nc(N/N=C/c2cc([N+](=O)[O-])ccc2O)n1` came in with an IFI of 6.16%. The figure for `CNC(=O)C1Cc2c([nH]c3cc(Br)ccc23)C2(CCN(CCc3ccccc3)CC2)N1` (stereo unspecified) is 7.86%; for `COc1ccc2nccc(N3CCN(CCNCc4ccc5c(n4)NC(=O)CO5)CC3)c2c1` it is 3.73%; for `Cc1c(C)c2c(c(C)c1O)CC[C@](C)(C(=O)N1CCC(CCN3CCC(c4c[nH]c5ccccc45)CC3)CC1)O2` it is 5.88%. In turn, `Cc1cccc2nc(-c3cccc(-c4cccc(NC(=O)COc5ccccc5C(N)=O)c4)c3)[nH]c12` showed an IFI of 6.09%.

Compound `CN(C)CCNC(=O)c1ccc(-c2cnc3ccc(NCc4ccc(Cl)c(Cl)c4)nn23)cc1` registered an IFI of 9.02%. `CCCCc1ccc2ncc(C(=O)OCC)c(O)c2c1` gave an IFI of 0.78%. The figure for `COc1c(Br)cc(Br)cc1-c1ccc(CN2C3CCCC2CCC3)[nH]1` is 6.82%. For the compound `COc1c(Br)cc(Br)cc1-c1ccc(CN2CC3CCC2CC3)[nH]1`, the IFI is 21.1%.

On to `COc1cccc(C(=O)Nc2ccc(Nc3nc(C)cc(N(C)C)n3)cc2)c1OC`, for which the IFI is 7.14%. Next, `CCCCCCCN1CC[C@@H](CCCc2ccnc3ccc(OCCCCN/C(N)=N/O)cc23)[C@@H](CC)C1`: 9.66%; `O=[N+]([O-])c1cnc(Nc2ccccc2O)nc1Nc1ccccc1O`: 19.2%; `CN(C)CC(O)COc1ccc(Nc2ncc([N+](=O)[O-])c(Nc3ccccc3O)n2)cc1` (stereo unspecified): 6.21%. The figure for `CN1CCN(c2ccc(Nc3ncc([N+](=O)[O-])c(Nc4ccccc4O)n3)cc2)CC1` is 6.99%; for `Cc1[nH]c(C)c(-c2ccc(CCc3ccc(N)cc3)cc2)c(=O)c1Cl` it is 1.89%. Next, `COc1ccc2[nH]c(C(=O)Nc3ccc4[nH]c(-c5ccccc5)nc4c3)cc2c1`: 7.69%.

The compound `CCc1cn(CC(=O)N(CCOc2ccc(-c3ccc(C(F)(F)F)cc3)cc2)CCN(CC)CC)c(SCc2ccc(F)cc2)nc1=O` registered an IFI of 6.34%. Next, `FC(F)(F)c1cccc(Nc2nc3nonc3nc2NC2C3CC4CC(C3)CC2C4)c1` (stereo unspecified): 20.6%. In the case of `FC(F)(F)c1cccc(Nc2nc3ccccc3nc2Nc2cccc(C(F)(F)F)c2)c1`, the IFI stood at 10%. Compound `O=[N+]([O-])c1ccc2nc(Nc3cccc(C(F)(F)F)c3)c(Nc3cccc(C(F)(F)F)c3)nc2c1` registered an IFI of 5.88%. The figure for `CC1(C)C(=O)Nc2ccc3c(c21)CC1SC(=O)NN=C31` (stereo unspecified) is 2.22%.

`CCCN(CCC)C(=O)c1cc(C(=O)N[C@@H](Cc2ccccc2)[C@H](O)CNC(C)(C)c2cccc(OC)c2)cc(N2CCCCS2(=O)=O)c1` yielded an IFI of 3.62%. Next, `CC(C)(C)c1ccc(CN2CCC(CNC(=O)c3cc(-c4cccc(Cl)c4)cs3)C2)cc1` (stereo unspecified): 12.2%; `Cc1cc2cc(-c3ccc(CN)cc3)ccc2nc1N`: 3.88%. Next, `O=C(c1ccc([N+](=O)[O-])o1)N1CCC(Cc2ccc(C(F)(F)F)cc2)CC1`: 9.52%; `COCCN1CCN(Cc2ccc(-c3ccc(-c4nc5cc(F)ccc5[nH]4)cc3)cc2)CC1`: 4.9%; `Clc1ccc(Nc2nc3ccc(Cl)cc3nc2Nc2ccc(Cl)cc2)cc1`: 10.1%.

`Clc1ccc(Nc2nc3nonc3nc2Nc2ccc(Cl)c(Cl)c2)cc1` came in with an IFI of 19.4%. The figure for `O=[N+]([O-])c1ccc2nc(Nc3ccc(Cl)c(Cl)c3)c(Nc3ccc(Cl)c(Cl)c3)nc2c1` is 2.86%; for `CN(C)c1ccc(CN2CCC(NC(=O)c3ccc(-c4ccc(N(C)C)cc4)s3)CC2)cc1` it is 15.5%; for `O=S(=O)(c1c(Cl)cc(Cl)cc1Cl)N1CCCCC(c2ccc(C(F)(F)F)cc2)=N1` it is 1.5%.

As for `Cc1ccc(CCC(C)NCC(O)c2cccc(Cl)c2)cc1` (stereo unspecified), the IFI was 2.96%. In turn, `Cc1cc(F)ccc1Nc1nc(N(C)c2ccccc2)c2cc(OCCCN(C)C)ccc2n1` came in with an IFI of 10.8%. Regarding `O=C(/C=C/c1ccc(Cl)c(Cl)c1)N1CCN(C(=O)Nc2cccc(C(F)(F)F)c2)CC1`, the IFI is 24.2%. Next, `Cc1ccc(Nc2nccc(NCC(O)c3cccc(C(F)(F)F)c3)n2)cc1` (stereo unspecified): 17.9%; `N=C(NCC1CC1c1ccccc1)c1cccc(C(=N)NCC2CC2c2ccccc2)n1` (stereo unspecified): 5.65%. Next, `CCCNCc1ccc(-c2ccc(CN(CCOC)C(=O)c3cnc(C)cn3)cc2)nc1`: 0%; `Clc1ccc(CNCCCCCCNCc2ccc(Cl)cc2)cc1`: 11.3%; `CSc1ccc(CN2CCC(NC(=O)c3ccc(-c4cccc(C(F)(F)F)c4)s3)CC2)cc1`: 15.2%. Next, `CC(C)(C)c1ccc(CN2CCC(NC(=O)c3ccc(-c4cccc(F)c4)s3)CC2)cc1`: 12.5%; `CN1CCN(S(=O)(=O)c2cccc(Nc3nccc(N(C)c4ccc5c(c4)nc(NC(=O)c4cccs4)n5C)n3)c2)CC1`: 2.26%; `Cc1cc(F)ccc1N(c1nc(-c2cc(Cl)ccc2Cl)cs1)C1CCNC1` (stereo unspecified): 21.4%. `COc1ccccc1CCNc1nc(C)cc(N[C@@H](Cc2ccccc2)C(=O)NCCCOC(C)C)n1` had an IFI of 0%.

Turning to `Nc1nc(O)c2c(n1)CCc1c(Br)cccc1-2`, the IFI is 2.31%. In the case of `Nc1nc(Nc2cccc(O)c2)nc2ccccc12`, the IFI amounted to 5.04%.

In turn, `Fc1ccc(C=NNc2nc3ccccc3[nH]2)cc1` registered an IFI of 1.42%. Compound `O=C(Nc1cc(C(F)(F)F)cc(C(F)(F)F)c1)c1cc(C(F)(F)F)cc(C(F)(F)F)c1` displayed an IFI of 3.65%. Next, `CCCCC(CCCC)CN1C(=O)C(c2ccccc2)(c2ccccc2)N=C1N`: 20.9%.
